From PubChem BioAssay (Tox21)
Results filed as inconclusive are left out. Where a structure was tested more than once in an assay, its records may differ in their call. The source made the active and inactive calls. Calls come from the whole dose curve; as a rule, active = well fitted cell-killing curve with a large enough effect in the repeat runs; inconclusive = weak or mixed curves, or effect the other way; inactive = no such curve, though single readings can be large or run the other way.

Assay: qHTS assay to identify small molecule antagonists of the sonic hedgehog signaling (Shh) pathway - cell viability counter screen (AID 1259367); note: nearly all actives have a fitted effect of over 55% in size
Conditions: NIH/3T3 Gli1-Luc viability, CellTiter-Fluor, 24 h; series mostly up to 92.4 µM; viability change, negative = cytotoxic: at the top concentration
Source text: National Center for Advancing Translational Sciences [NCATS]
NIH Chemical Genomics Center [NCGC]
U.S. Environmental Protection Agency [EPA]
National Institutes of Environmental Health Sciences [NIEHS]
National Toxicology Program [NTP]
U.S. Food and Drug Administration [FDA]
The sonic hedgehog (Shh) pathway is essential for normal embryonic development. Dysregulation of the Shh pathway can cause severe developmental defects in organs. Therefore chemicals that interfere with the pathway are potential developmental toxicants. A cell line designated 3T3Gli1-Luc (DMB/OARSA/CFSAN/FDA, Laurel, MD), a NIH/3T3 derived clone containing stably integrated Gli1-Luc reporter is used to detect chemical interference of the Shh pathway, by changes in the expression of the firefly Luc gene under the control of the Gli1 transcriptional response element. This cell line was used to screen Tox21 libraries for identifying and prioritizing the potential developmental toxicants that interfere Shh pathway. Conditioned medium-stimulated mode was used to screen for chemicals inhibiting Shh signaling. The cytotoxicity of the compounds was tested in parallel by measuring the cell viability using CellTiter-Fluor assay system (Promega, Madison, WI) in the same wells.
Tox21 Assay Protocol Summary:
3T3 Gli1-Luc cells were dispensed at 2,000 per well in 5uL of culture medium into white solid bottom 1536-well plates (Greiner Bio-One, Monroe, NC) using a Multidrop Combi (Thermo Scientific, Waltham, MA) dispenser. The assay plates were incubated at 37 C and 5% CO2 for 4hr, and then 23nL of compounds dissolved in DMSO and positive control were transferred using a Pintool station (Wako, San Diego, CA). The compound transfer was followed by the addition of 1ul conditioned medium or assay buffer using two separate tips of Flying Reagent Dispenser (FRD, Aurora Discovery, San Diego, CA). The assay plates were incubated at 37C and 5% CO2 for 24hr. For viability read, after 23hr of compound treatment, 1uL of CellTiter-Fluor reagent (Promega Corporation, Madison, WI) was added to each well of the assay plates using Flying Reagent Dispenser (FRD, Aurora Discovery, San Diego, CA) and incubated the assay plates at 37C for 1hr. The fluorescence signal was quantified using a ViewLux plate reader (Perkin Elmer, Shelton, CT).
% is set by controls: 0 for no effect and ±100 for the full control effect; potency is the fitted concentration of half-maximal effect.

Row | SMILES | viability change, negative = cytotoxic | Potency
1 | [O-][Cl+]O | 0.272% (inactive) | –
2 | C=CC(=O)OCC(C)C | 1.21% (inactive) | –
3 | II | -8.14% (inactive) | –
4 | Nc1ccc([N+](=O)[O-])cc1[N+](=O)[O-] | -24.7% (inactive) | –
5 | C=CC(=O)OC(C)(C)C | 2.31% (inactive) | –
6 | C=COC(C)=O | 2.35% (inactive) | –
7 | CN(N=O)c1ccc([N+](=O)[O-])cc1 | -12.7% (inactive) | –
8 | CCOC(=O)COc1cc(-c2nn(C)c(OC(F)F)c2Cl)c(F)cc1Cl | -0.863% (inactive) | –
9 | CC(=O)C(C)(C)C | -0.657% (inactive) | –
10 | O=C(O)C(F)(F)C(F)(F)C(F)(F)C(F)(F)C(F)(F)C(F)(F)C(F)(F)C(F)(F)C(F)(F)C(F)(F)F | -0.56% (inactive) | –
11 | O=C(O)c1ccccc1C(=O)Nc1cccc2ccccc12 | -9.35% (inactive) | –
12 | CCOP(=S)(OCC)SCSCC | 1.25% (inactive) | –
13 | CCN(C)N=O | 8.52% (inactive) | –
14 | C=CC(=O)OCC(C)O (stereo not given) | -9.19% (inactive) | –
15 | CCCN(CCC)c1c([N+](=O)[O-])cc(S(C)(=O)=O)cc1[N+](=O)[O-] | -17.8% (inactive) | –
16 | ClCc1cccc(Cl)c1 | 0.516% [at 42.5 µM] (inactive) | –
17 | Brc1ccc(Oc2ccccc2)cc1 | -4.46% (inactive) | –
18 | CCCCCCCCCCOC(=O)c1ccccc1C(=O)OCCCCCCCCCC | -0.554% (inactive) | –
19 | Nc1nc(=S)[nH][nH]1 | 2.7% (inactive) | –
20 | N#C/C(N)=C(/N)C#N | -6.86% (inactive) | –

Row | SMILES | viability change, negative = cytotoxic | Potency
21 | Cc1c(F)c(F)c(COC(=O)C2C(/C=C(\Cl)C(F)(F)F)C2(C)C)c(F)c1F (stereo not given) | 0.538% (inactive) | –
22 | Cc1ccc(N)cc1C | 1.06% (inactive) | –
23 | COC1=CC(=O)O[C@@H](CCc2ccccc2)C1 | 20.3% (inactive) | –
24 | O=C(N[C@H](c1ccccc1)[C@@H]1CN2CCC1CC2)c1c(Cl)ccc(C(F)(F)F)c1Cl | – | 43.9 µM (active)
25 | ClP(Cl)(Cl)(Cl)Cl | 0.164% (inactive) | –
26 | CC[C@H]1C[C@H]2[C@@H]3CCC4=CC(=O)CC[C@@H]4[C@H]3CC[C@]2(C)[C@H]1O | -0.0367% [at 42.5 µM] (inactive) | –
27 | O=Cc1ccc2c(c1)OCO2 | 4.41% (inactive) | –
28 | CCOc1ccc(C(C)(C)COCc2cccc(Oc3ccccc3)c2)cc1 | 6.61% (inactive) | –
29 | O=C(O)C1(c2ccc3c(c2)OC[C@H](Cc2ccc(-c4ccccc4)cc2)[C@H]3O)CCCC1 | 4.55% (inactive) | –
30 | CCOC(=O)CBr | 6.47% (inactive) | –
31 | CC(C)(Cl)[N+](=O)[O-] | -2.24% (inactive) | –
32 | O=C(NC(=O)c1c(F)cccc1F)Nc1cc(Cl)c(Oc2ncc(C(F)(F)F)cc2Cl)c(Cl)c1 | -16.1% (inactive) | –
33 | OC(c1ccc(Cl)cc1)(c1ccc(Cl)cc1)c1cccnc1 | -1.45% (inactive) | –
34 | CO[C@@H]1[C@H](OC(=O)NC(=O)CCl)CC[C@]2(CO2)[C@H]1[C@@]1(C)O[C@@H]1CC=C(C)C | -7.4% [at 19 µM] (inactive) | –
35 | COC(N)=O | -4.45% (inactive) | –
36 | CCC(Br)(CC)C(=O)NC(N)=O | -5.06% (inactive) | –
37 | CCOP(=S)(OCC)Oc1nc(Cl)c(Cl)cc1Cl | – | 68.7 µM (active) and inactive
38 | CCCCCCCCOC(=O)c1ccc(C(=O)OCCCCCCCC)c(C(=O)OCCCCCCCC)c1 | -2.46% (inactive) | –
39 | IC(I)=C(I)I | – | 17.2 µM (active)
40 | BrCCCCBr | 4.88% (inactive) | –
